These results are taken from ChEMBL document CHEMBL2218924, “A broad activity screen in support of a chemogenomic map for kinase signalling research and drug discovery” (Biochem J, 2013).

In assay [1] the target is T1, Serine/threonine-protein kinase Chk1 (Homo sapiens) (UniProt O14757).
T1 sequence (whole entry): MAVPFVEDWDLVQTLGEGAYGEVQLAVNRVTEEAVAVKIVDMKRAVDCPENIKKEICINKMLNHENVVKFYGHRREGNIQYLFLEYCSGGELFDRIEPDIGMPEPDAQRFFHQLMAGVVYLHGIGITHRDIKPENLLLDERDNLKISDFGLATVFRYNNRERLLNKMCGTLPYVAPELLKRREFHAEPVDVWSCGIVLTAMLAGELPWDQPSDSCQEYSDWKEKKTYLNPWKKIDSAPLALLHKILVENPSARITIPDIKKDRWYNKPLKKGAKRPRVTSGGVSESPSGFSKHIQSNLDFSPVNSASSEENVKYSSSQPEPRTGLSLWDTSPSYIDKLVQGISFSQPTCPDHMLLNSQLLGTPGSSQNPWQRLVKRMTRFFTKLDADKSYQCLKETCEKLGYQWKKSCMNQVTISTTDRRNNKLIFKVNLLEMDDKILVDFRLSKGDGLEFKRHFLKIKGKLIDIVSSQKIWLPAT
Particulars: at 1 µM.

The target of assay [2] is T1, Serine/threonine-protein kinase Chk1 (Homo sapiens). Particulars: at 10 µM.
The target in assay [3] is Serine/threonine-protein kinase Chk2 (Homo sapiens) (UniProt O96017). The settings on record: at 1 µM.
Serine/threonine-protein kinase Chk2 (Homo sapiens), sequence (O96017 whole entry): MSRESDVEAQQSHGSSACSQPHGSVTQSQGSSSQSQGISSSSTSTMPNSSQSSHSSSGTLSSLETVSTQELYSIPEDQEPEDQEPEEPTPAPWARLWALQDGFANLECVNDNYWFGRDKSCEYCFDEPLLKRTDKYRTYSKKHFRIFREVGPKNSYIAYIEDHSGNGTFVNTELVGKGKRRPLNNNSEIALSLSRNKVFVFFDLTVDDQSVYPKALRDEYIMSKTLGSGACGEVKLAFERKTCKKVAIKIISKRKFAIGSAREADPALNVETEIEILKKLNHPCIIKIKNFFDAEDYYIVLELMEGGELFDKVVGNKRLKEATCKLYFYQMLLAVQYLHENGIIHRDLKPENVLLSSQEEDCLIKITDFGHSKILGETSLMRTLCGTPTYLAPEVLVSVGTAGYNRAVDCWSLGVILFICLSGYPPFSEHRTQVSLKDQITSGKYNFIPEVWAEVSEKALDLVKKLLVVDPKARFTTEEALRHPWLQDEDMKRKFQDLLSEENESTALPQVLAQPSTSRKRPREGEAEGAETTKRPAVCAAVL
Assay [4] shares this target. Particulars: at 10 µM.
The target in assay [5] is Casein kinase I isoform gamma-1 (Homo sapiens) (UniProt Q9HCP0). The settings on record: at 1 µM.
Casein kinase I isoform gamma-1 (Homo sapiens), sequence (Q9HCP0 whole entry, looked up, canonical isoform): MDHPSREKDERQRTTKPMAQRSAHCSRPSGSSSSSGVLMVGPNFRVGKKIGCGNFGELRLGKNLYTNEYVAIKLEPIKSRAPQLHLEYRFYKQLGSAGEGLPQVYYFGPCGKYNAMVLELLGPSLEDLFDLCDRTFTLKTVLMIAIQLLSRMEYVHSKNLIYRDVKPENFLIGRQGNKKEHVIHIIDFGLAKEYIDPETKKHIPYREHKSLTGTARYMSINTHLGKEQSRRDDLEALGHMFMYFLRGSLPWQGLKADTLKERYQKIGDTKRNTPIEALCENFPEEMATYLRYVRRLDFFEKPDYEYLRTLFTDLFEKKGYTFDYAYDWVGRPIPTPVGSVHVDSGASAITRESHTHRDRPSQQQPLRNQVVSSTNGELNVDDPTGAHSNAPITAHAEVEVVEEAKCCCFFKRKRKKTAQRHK
For assay [6] the target is unchanged. Particulars: at 10 µM.
Assay [7] addresses Casein kinase I isoform delta (Homo sapiens) (UniProt P48730). Particulars: at 1 µM.
For assay [8] the target is unchanged. Particulars: at 10 µM.
The target in assay [9] is T2, Casein kinase II (Homo sapiens) (UniProt P67870+P68400+P19784). The settings on record: at 1 µM.
T2 sequence (P19784 whole entry, looked up): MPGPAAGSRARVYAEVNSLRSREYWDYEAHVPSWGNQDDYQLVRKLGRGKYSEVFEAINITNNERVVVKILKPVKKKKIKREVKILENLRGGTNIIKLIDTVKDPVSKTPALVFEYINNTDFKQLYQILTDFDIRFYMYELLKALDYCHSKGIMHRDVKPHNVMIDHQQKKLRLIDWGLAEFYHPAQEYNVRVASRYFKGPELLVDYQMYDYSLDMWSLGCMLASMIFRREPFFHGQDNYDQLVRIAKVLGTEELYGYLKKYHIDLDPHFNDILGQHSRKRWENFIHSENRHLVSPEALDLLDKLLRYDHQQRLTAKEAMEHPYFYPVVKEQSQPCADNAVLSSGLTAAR
T2 sequence (P67870 whole entry, looked up): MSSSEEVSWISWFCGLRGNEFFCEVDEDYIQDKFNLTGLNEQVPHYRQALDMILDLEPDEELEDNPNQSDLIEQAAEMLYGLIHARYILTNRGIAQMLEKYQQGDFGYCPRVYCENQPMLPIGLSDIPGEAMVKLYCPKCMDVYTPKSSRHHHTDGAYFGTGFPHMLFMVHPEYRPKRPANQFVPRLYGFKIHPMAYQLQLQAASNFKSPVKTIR
T2 sequence (P68400 whole entry, looked up): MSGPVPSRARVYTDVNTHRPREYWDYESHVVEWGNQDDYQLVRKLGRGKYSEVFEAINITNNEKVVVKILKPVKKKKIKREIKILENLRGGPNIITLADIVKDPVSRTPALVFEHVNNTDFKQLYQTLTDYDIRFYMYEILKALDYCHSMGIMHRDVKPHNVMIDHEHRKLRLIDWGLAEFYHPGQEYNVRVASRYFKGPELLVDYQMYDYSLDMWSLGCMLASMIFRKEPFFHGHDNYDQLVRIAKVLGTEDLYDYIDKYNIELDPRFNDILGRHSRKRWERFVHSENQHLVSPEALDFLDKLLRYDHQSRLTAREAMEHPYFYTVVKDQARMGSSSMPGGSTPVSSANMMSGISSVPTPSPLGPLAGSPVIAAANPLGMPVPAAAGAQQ
The target in assay [10] is T2, Casein kinase II (Homo sapiens). The settings on record: at 10 µM.
Assay [11] has as its target Casein kinase II subunit alpha' (Homo sapiens) (UniProt P19784). Particulars: at 1 µM.
The target is the same in assay [12]. Particulars: at 10 µM.
For assay [13], the target named is Dual specificity protein kinase CLK2 (Homo sapiens) (UniProt P49760). Particulars: at 1 µM.
Dual specificity protein kinase CLK2 (Homo sapiens), sequence (P49760 whole entry, looked up): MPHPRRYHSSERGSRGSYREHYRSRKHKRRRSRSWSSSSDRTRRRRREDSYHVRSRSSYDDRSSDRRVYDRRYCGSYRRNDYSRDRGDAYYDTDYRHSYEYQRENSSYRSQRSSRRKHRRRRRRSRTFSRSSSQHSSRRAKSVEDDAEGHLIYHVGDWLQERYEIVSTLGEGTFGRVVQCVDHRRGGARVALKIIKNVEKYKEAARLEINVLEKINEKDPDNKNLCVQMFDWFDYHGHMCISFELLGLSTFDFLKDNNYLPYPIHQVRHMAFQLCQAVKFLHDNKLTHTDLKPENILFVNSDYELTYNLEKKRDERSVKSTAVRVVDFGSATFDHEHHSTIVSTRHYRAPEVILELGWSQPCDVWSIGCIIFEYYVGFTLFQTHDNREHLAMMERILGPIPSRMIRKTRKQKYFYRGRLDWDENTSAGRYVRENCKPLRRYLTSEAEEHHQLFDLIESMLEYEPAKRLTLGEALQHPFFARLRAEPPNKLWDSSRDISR
Assay [14] has the same target. Particulars: at 10 µM.
For assay [15], the target named is Dual specificity protein kinase CLK3 (Homo sapiens) (UniProt P49761). The settings on record: at 1 µM.
Dual specificity protein kinase CLK3 (Homo sapiens), sequence (P49761 whole entry, looked up): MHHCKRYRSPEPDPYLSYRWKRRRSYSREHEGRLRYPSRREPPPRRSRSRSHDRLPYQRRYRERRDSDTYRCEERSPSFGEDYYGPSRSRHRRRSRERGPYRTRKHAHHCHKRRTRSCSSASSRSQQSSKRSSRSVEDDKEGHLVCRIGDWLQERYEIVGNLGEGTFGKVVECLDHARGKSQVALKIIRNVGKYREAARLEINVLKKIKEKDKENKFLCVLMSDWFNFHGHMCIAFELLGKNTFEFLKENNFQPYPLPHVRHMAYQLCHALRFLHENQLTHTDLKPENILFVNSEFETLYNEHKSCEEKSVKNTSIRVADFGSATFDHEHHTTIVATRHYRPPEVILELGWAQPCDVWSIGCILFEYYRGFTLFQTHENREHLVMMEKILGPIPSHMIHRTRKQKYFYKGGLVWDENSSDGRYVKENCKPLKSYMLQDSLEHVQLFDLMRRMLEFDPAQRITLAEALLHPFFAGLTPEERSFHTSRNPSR
Assay [16] shares this target. Particulars: at 10 µM.
Assay [17] addresses T3, CDK9/cyclin T1 (Homo sapiens) (UniProt O60563+P50750). The settings on record: at 1 µM.
Assay [18] deals with Tyrosine-protein kinase CSK (Homo sapiens) (UniProt P41240). The settings on record: at 1 µM.
Tyrosine-protein kinase CSK (Homo sapiens), sequence (P41240 2-450 limits assumed): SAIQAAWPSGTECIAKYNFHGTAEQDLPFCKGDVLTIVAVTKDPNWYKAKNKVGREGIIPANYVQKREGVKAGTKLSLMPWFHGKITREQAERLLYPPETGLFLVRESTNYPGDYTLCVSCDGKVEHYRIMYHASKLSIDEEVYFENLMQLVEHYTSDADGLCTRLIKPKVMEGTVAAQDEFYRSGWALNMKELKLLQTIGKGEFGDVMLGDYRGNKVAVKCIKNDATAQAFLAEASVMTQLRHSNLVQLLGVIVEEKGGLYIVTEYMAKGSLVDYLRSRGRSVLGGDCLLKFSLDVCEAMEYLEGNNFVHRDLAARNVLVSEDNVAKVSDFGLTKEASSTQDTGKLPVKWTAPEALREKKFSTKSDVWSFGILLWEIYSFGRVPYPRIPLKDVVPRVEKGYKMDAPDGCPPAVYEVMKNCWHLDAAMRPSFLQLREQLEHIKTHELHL
Assay [19] has the same target. Particulars: at 10 µM.
For assay [20], the target named is T3, CDK9/cyclin T1 (Homo sapiens). Particulars: at 10 µM.

SMILES strings stand for the structures.

Casein kinase I isoform delta (Homo sapiens), sequence (P48730 whole entry, looked up, canonical isoform): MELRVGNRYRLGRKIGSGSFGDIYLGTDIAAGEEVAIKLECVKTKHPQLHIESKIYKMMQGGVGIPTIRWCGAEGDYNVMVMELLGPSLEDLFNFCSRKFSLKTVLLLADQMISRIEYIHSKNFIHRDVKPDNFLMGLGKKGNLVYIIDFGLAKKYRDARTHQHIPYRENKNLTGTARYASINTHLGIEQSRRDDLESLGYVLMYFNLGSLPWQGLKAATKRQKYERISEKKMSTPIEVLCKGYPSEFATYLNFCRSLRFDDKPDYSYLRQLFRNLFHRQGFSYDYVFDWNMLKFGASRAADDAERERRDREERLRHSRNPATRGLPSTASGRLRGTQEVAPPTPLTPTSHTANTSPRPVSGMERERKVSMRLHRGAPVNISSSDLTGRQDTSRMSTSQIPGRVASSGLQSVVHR
Casein kinase II subunit alpha' (Homo sapiens), sequence (P19784 whole entry, looked up): as the sequence (P19784 whole entry, looked up) above

A word on the residual activity: it is the signal under treatment as a percentage of the control signal. As to `Oc1cccc(-c2nc(N3CCOCC3)c3oc4ncccc4c3n2)c1`, the residual activity in assay [1] was determined as 93%; in [2], 100%; in [3], 100%; in assay [4], 68%; in [5], 90%; in [6], 98%. Further, the residual activity in assay [7] was 83%; in assay [8], 72%; in assay [9] it was 89%; in [10] it was 124%; in assay [11] it was 140%; in [12], 79%. The residual activity in [13] came out at 118%; in assay [14] it was 89%; in assay [15], 79%; in assay [16], 30%.

For the compound `O=c1cc(N2CCOCC2)oc2c(-c3ccccc3)cccc12`, the residual activity in assay [9] turned out to be 54%; in [10], 12%; in assay [12] it was 42%.

For the compound `Nc1nccc(-c2c(-c3ccc(F)cc3)ncn2C2CCNCC2)n1`, the residual activity is 72% in [5]; 21% in assay [6]; 60% in assay [12]; 69% in [13]; 30% in assay [14]; 68% in [16].

As for `O=C(CCCc1ccc(-c2ccccc2F)cc1)Nc1ccc(O)cc1`, the residual activity in assay [17] worked out at 104%; in [1] it was 93%; in assay [2], 108%; in assay [3], 91%; in assay [4] it was 72%; in assay [5] it was 107%. Besides, the residual activity in assay [6] amounted to 102%; in [7], 98%; in [8], 92%; in [9], 92%; in [10], 97%; in assay [11], 106%. Also, the residual activity was determined as 102% in assay [12]; 92% in [15]; 89% in assay [16]; 104% in [18]; 107% in assay [19].

As to `CN([C@@H](Cc1ccc(OS(=O)(=O)c2cccc3cnccc23)cc1)C(=O)N1CCN(c2ccccc2)CC1)S(=O)(=O)c1cccc2cnccc12`, the residual activity is 79% in assay [4] and 73% in assay [6].

In the case of `CC(C)(C)c1nc2c3ccc(F)cc3c3c(=O)[nH]ccc3c2[nH]1`, the residual activity in [1] turned out to be 37%; in assay [2] it was 24%; in [3], 2%; in assay [4], 1%; in [9], 56%; in [10], 63%. For the same compound, the residual activity worked out at 100% in [11]; 34% in [12]; 34% in [13]; 50% in [14]; 68% in assay [15]; 13% in assay [16].

Take `COc1ccc(-c2cnc3c(-c4ccsc4)cnn3c2)cc1`: the residual activity in assay [1] was 87%; in [2], 95%; in assay [5], 98%; in assay [6] it was 92%; in [15], 80%; in [16], 61%. Besides, the residual activity in assay [19] came out at 98%.

For `CSc1nc(-c2ccc(F)cc2)c(-c2ccnc(NC(C)c3ccccc3)c2)[nH]1` (stereo not given), the residual activity turned out to be 96% in [17]; 95% in assay [1]; 78% in assay [2]; 5% in assay [3]; 3% in assay [4]; 62% in assay [5]. Also, the residual activity in assay [6] was 11%; in assay [7], 35%; in [8] it was 9%; in assay [9] it was 99%; in assay [10] it was 99%; in assay [14], 89%. Moreover, the residual activity in assay [15] turned out to be 84%; in assay [16], 86%; in assay [18], 102%; in assay [19] it was 84%.

Take `CC(C)N(CCC(=O)c1ccc2ccccc2c1)Cc1ccccc1`: the residual activity in [3] was 100%; in [4], 72%; in assay [5], 82%; in assay [15], 74%.

Turning to `NC(=O)c1ccc(-c2nc(-c3ccc4c(c3)OCCO4)c(-c3ccccn3)[nH]2)cc1`, the residual activity in [3] was found to be 92%; in assay [4] it was 81%; in [5] it was 82%; in assay [6], 83%; in assay [7], 17%; in assay [8], 2%. For the same compound, the residual activity in assay [9] came out at 95%; in assay [10], 97%; in assay [15], 81%; in assay [16], 76%; in assay [18], 119%; in assay [19], 91%.

Consider `COc1cc2ncnc(Nc3cccc(Cl)c3)c2cc1OC`, for which the residual activity in assay [20] came to 71%; in [2], 89%; in assay [3] it was 79%; in [4], 42%; in [5], 100%; in assay [6], 81%. Also, the residual activity came to 87% in assay [7]; 62% in assay [8]; 128% in assay [11]; 102% in assay [12]; 110% in [13]; 74% in assay [14]. For the same compound, the results for the residual activity in [16], in assay [18] and in [19] were 84%, 111% and 80%, respectively.

Turning to `CCCCc1c(-c2ccc(OC)cc2)[nH]c2nccnc12`, the residual activity was 10% in assay [17]; 17% in [20]; 44% in assay [3]; 11% in assay [4]; 79% in [5]; 77% in assay [6]. Moreover, the residual activity turned out to be 85% in assay [7]; 73% in [8]; 111% in assay [11]; 78% in assay [13]; 85% in assay [15]; 73% in assay [16].

As for `O=C(NC(NC(=S)Nc1ccc(F)c([N+](=O)[O-])c1)C(Cl)(Cl)Cl)C(c1ccccc1)c1ccccc1` (stereo not given), the residual activity in assay [17] was determined as 101%; in assay [20] it was 95%; in [4], 82%; in [5] it was 94%; in [6], 55%; in assay [7], 45%. In addition, the residual activity in assay [8] is 64%; in [10], 85%; in assay [15] it was 94%; in assay [16] it was 84%; in assay [18], 95%; in [19], 101%.

Take `CCN1/C(=C/C(C)=O)Sc2ccc(OC)cc21`: the residual activity in assay [5] was 69%; in assay [6], 21%; in [7], 29%; in assay [8], 4%; in assay [13], 20%; in [14], 6%. The residual activity is 77% in assay [15] and 40% in assay [16].

In the case of `Cn1c2ccccc2c2c3c(c4c5ccccc5n(CCC#N)c4c21)CNC3=O`, the residual activity is 36% in assay [20]; 2% in assay [1]; 0% in assay [2]; 25% in assay [3]; 15% in assay [4]; 70% in [7]. The residual activity in assay [8] turned out to be 48%; in assay [10], 103%; in assay [11], 129%; in [12], 96%; in [16], 1%; in assay [18], 107%. Besides, the residual activity in assay [19] came to 102%.

On to `O=C(Nc1ccc(Cl)cc1)c1ccccc1NCc1ccncc1`, for which the results for the residual activity in [13] and in [14] were 120% and 99%, respectively.

In the case of `NC(=O)c1cccc(-c2cc(Nc3ccc(OC(F)(F)F)cc3)ncn2)c1`, the residual activity stood at 69% in assay [20]; 99% in assay [1]; 96% in assay [2]; 95% in assay [3]; 87% in [4]; 94% in assay [5]. In addition, the residual activity in assay [6] turned out to be 63%; in assay [7], 90%; in assay [8], 74%; in [9], 99%; in [10] it was 97%; in [15] it was 97%.

On to `CC(C)[C@H](CO)Nc1nc(Nc2cc(N)cc(Cl)c2)c2ncn(C(C)C)c2n1`, for which the residual activity in [3] stood at 67%; in [4], 30%; in [7], 74%; in assay [8] it was 26%; in assay [10], 93%; in assay [11], 120%. The values for the residual activity in [12] and in [19] were 96% and 73%, respectively.

With `O=c1c(-c2ccc(F)cc2)c(-c2ccncc2)[nH]n1-c1ccc(Cl)cc1`, the residual activity in [17] was 100%; in [20], 100%; in [3], 43%; in assay [4] it was 33%; in assay [6] it was 62%; in [7], 44%. Moreover, the residual activity in assay [8] was 5%; in assay [13] it was 122%; in assay [14] it was 101%; in [16], 81%.

As for `O=C1Cc2c([nH]c3ccc(Br)cc23)-c2ccccc2N1`, the residual activity in [1] was determined as 77%; in assay [2] it was 53%; in assay [6], 71%; in assay [7], 80%; in assay [8], 68%; in assay [9], 79%. The residual activity in assay [10] is 55%; in assay [12] it was 92%; in [13], 80%; in assay [14], 56%; in [15] it was 78%; in assay [16], 67%. Besides, the residual activity in assay [19] is 81%.
